Screening results from PubChem.
An excerpt weighted towards active compounds, which were near 12% of everything screened.
Sfp inh: inhibitors of Bacillus subtilis Sfp phosphopantetheinyl transferase | Q9F4F7 | Biochemical Sfp PPTase activity, qHTS | Potency, µM, inactives show largest response in the series, negative = inhibition, usual class: inhibitors | 310,000 compounds, 3.5% hits | AID 1490;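 note: the enzyme is Sfp with the accession as filed and its product quenches rhodamine fluorescence; 0% = enzyme reaction without inhibitor and -100% = no enzyme wells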
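Compounds were incubated with enzyme (final 15 nM) for 15 min at room temperature before substrate addition started the reaction. Fluorescence at 525 nm excitation, 598 nm emission was recorded immediately and after 30 minutes.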
G9a inh: G9a (human) methyltransferase inhibition | AID 504332 | Potency, µM (doses to about 102 µM), inactives show at the top dose activity, negative = inhibition, actives largely listed as inhibitors | G9a H3K9 monomethylation, AlphaScreen, 2 h | Q96KQ7 | 350,000 compounds, 8.8% hits; note: % is set by controls: 0 for no effect and ±100 for the full control effect; nearly all actives have a fitted effect of over 75% in size
Target sequence (Q96KQ7 913-1193 limits assumed): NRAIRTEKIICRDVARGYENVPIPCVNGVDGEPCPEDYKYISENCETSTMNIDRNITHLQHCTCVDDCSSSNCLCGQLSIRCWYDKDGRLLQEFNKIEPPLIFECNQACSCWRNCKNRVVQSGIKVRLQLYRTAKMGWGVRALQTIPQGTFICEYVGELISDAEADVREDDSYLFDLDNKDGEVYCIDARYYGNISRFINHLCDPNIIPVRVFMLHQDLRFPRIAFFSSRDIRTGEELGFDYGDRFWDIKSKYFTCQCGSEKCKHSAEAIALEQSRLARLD
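AlphaScreen read-out: biotin-H3K9 peptide (500 nM) methylation by 20 nM enzyme with 20 uM SAM, 2 h at room temperature after 15 min compound preincubation; anti-monomethyl H3K9 antibody plus donor/acceptor beads, 10 min dark.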
BAZ2B inh: inhibitors of human BAZ2B bromodomain | AlphaScreen BAZ2B-H3K14Ac peptide displacement | Potency, µM (top dose mostly 114 µM), for inactives: at the highest dose activity change, negative = inhibition, usual class: inhibitors | AID 504333 | 360,000 compounds, 4.4% hits; note: % is set by controls: 0 for no effect and ±100 for the full control effect; nearly all actives have a fitted effect of over 60% in size
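Compounds, titrated to a top concentration of 110 uM, were incubated 30 min at room temperature with preformed BAZ2B/acetyl-K14 H3 peptide complex (50 nM each). Proximity signal was measured by AlphaScreen after 20 min with beads.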
HP1b binding inh: blocks HP1-beta chromodomain binding to methylated histone tails; AID 540317; AlphaScreen HP1-beta / biotin-H3K9me3 peptide binding; 390,000 compounds, 0.56% hits; Potency, µM (top dose mostly 114 µM), for inactives: at the highest dose activity change, negative = inhibition, actives largely listed as inhibitors; P83916; note: nearly all actives have a fitted effect of over 70% in size
Target sequence (P83916 whole entry, looked up): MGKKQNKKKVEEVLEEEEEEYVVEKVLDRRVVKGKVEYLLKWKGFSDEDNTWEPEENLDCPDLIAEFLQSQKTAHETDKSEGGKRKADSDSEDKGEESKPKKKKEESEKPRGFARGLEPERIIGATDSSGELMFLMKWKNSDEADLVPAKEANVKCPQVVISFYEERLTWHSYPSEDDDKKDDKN
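HP1-beta protein (50 nM final) preincubated 30 min at room temperature with biotinylated H3(1-18)K9me3 peptide (50 nM) in PBS pH 7.4, 0.01% Tween-20, then compound added for 30 min. AlphaScreen streptavidin donor/nickel chelate acceptor beads (10 ug/mL final), 30 min dark, luminescence read.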
TDP1 block: blocks human tyrosyl-DNA phosphodiesterase 1; Q9NUW8; recombinant TDP1, AlphaScreen DNA substrate cleavage; Potency, µM (titrated, usually from 130 µM), for inactives: at the highest dose activity change, negative = inhibition, actives largely listed as inhibitors; 350,000 compounds, 0.28% hits; note: % is set by controls: 0 for no effect and ±100 for the full control effect; nearly all actives have a fitted effect of over 40% in size
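Enzyme-compound mixtures sat 15 min at room temperature, followed by a 5 min reaction with 15 nM final substrate and 10 min with AlphaScreen beads. Recombinant human Tdp1 was used at 1 nM final.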
JMJD2A Tudor inh: JMJD2A Tudor domain (human) inhibition | O75164 | AlphaScreen JMJD2A-Tudor / H3K4me3 peptide binding | Potency, µM (highest dose often 114 µM), for the others: at the top dose activity change, negative = inhibition, usual class: inhibitors | 390,000 compounds, 4.4% hits; note: % is set by controls: 0 for no effect and ±100 for the full control effect; nearly all actives have a fitted effect of over 50% in size
* = called active by the depositor; ? = inconclusive; · = no result given; ! = not confirmed by another sample; [ ] = remark or other dose. Calls come from the whole dose curve; as a rule, active = well fitted curve in the direction sought with a large enough effect; inconclusive = small, poorly fitted or top-dose-only effect, or another doubt; inactive = no such curve, though single readings can be large; an effect the other way counts as inactive or inconclusive. Potency is the fitted concentration of half-maximal effect.

SMILES	Sfp inh	G9a inh	BAZ2B inh	HP1b binding inh	TDP1 block	JMJD2A Tudor inh
Cc1ccc(CNC(=O)CNC(=O)[C@@H]2Cc3ccccc3CN2)cc1	-4%	?	?	46%	2%	-10%
CN(C)CCCN1c2ccccc2Sc2ccc(C(F)(F)F)cc21	-4%	-8%[59 µM]	32µM*	-15%	8%	?
COc1ccc(N2CCN(CC(=O)Nc3cccc(S(=O)(=O)N4CCOCC4)c3)CC2)cc1	-9%	14µM*	35µM*	-65%	2%	7.9µM*
COc1cc(NC(=O)CSc2ccc(-c3sc(-c4ccccc4)nc3C)nn2)cc(OC)c1	·	7%[59 µM]	-3%	42%	5%	-1%
Cc1ccccc1C(=O)Nc1ccc(N2CCOCC2)nc1	19%	13%	-3%	36%	1%	33%
COc1cccc(N2CC(NC(=O)c3ccco3)CC2=O)c1 (configuration not stated)	·	2%[59 µM]	-26%	2%	0%	2%
S=C(Nc1ccc(Cl)cc1Cl)Nn1cnnc1	13µM*	?	-32%	-15%	-1%	-25%
O=C(/C=C/c1ccc(-c2ccccc2[N+](=O)[O-])o1)c1ccccc1	?	32µM*	11µM*	?	3%	?
Cc1ccc(SC(CC(=O)c2ccc(F)cc2)C(=O)O)cc1 (configuration not stated)	50µM*	?	49%	51%	·	-5%
Nc1ccc(Sc2ccc([N+](=O)[O-])cc2)cc1	5%	56µM*	35µM*	?	5%	?
C/C(=N\NC(=O)c1cnccn1)c1ccc([N+](=O)[O-])cc1	3%	10%	-4%	14%	5%	22µM*
CC(C)n1cc(/C=N/Nc2ccc(Cl)c(C(=O)O)c2)c2ccccc21	-9%	10µM*	45µM*	·	·	·
COc1cc(OC)cc(-c2nnc3n2N=C(c2ccc(OC)cc2OC)CS3)c1	56µM*	·	·	·	18%	?
Cc1nc(CCNC(=O)CC2C(=O)NCCN2Cc2ccccc2F)sc1C (configuration not stated)	-8%	45µM*	-14%	-3%	8%	1%
CC1(C)CC[C@]2(C)CC[C@@]3(C)C(=CCC4[C@@]5(C)CCC(O)C(C)(C)C5CC[C@@]43C)C2C1 (some centres not stated)	-1%	-12%[2.33 µM]	·	·	12%[56.1 µM]	·
C#CCOCCOCCOCCNc1nc(N2CCN(C(=O)CCCCCCCCCCNC(=O)[C@H]([C@@H](C)CC)n3cc(CCCCCN)nn3)CC2)nc(N2CCN(C(=O)CCCCCCCCCCNC(=O)[C@H](CO)n3cc(CCCCCN)nn3)CC2)n1	·	1%[2.33 µM]	?	-20%	9%	?
O=C1N=C(N2CCN(c3ccccc3)CC2)S/C1=C\c1cn[nH]c1-c1ccccc1	0%	-14%[59 µM]	-3%	1%	-3%	-23%
Cc1ccc(C(=O)c2c3ccc(C(F)(F)F)cc3nn2CCC(N)=O)cc1	·	24%[2.33 µM]	3%	16%	-3%	?
COc1cc(OC)c2c(-c3ccccc3)cc(=O)oc2c1C(CCN1CCOCC1)c1ccc2c(c1)OCO2 (configuration not stated)	?	-44%[59 µM]	·	?	4%[56.1 µM]	32µM*
COc1cc(OC)cc(C(=O)Nc2ccc(NC(=O)c3ccco3)c(C)c2)c1	11%	50µM*	-26%	0%	11%	-18%
COc1ccc(C(=O)N2CCC3(CCCN(Cc4cc(C(F)(F)F)cc(C(F)(F)F)c4)C3)CC2)cc1	14%	-43%[12.7 µM]	·	·	·	·
CCCOc1ccc(CSc2ncn[nH]2)cc1	10%	13µM*	1%	?	8%	3.2µM*
O=C(O)CC(c1cccc2ccccc12)n1cccc1 (configuration not stated)	-9%	-9%	?	14%	-6%	-32%
Cc1ccc(S(=O)(=O)NNC(=O)c2snnc2C)cc1	?	10µM*	2%	9%	6%	79µM*
COc1ccc(-c2coc3c(CN4CCCCC4C)c(O)ccc3c2=O)cc1 (configuration not stated)	6%	12%	4%	47%	·	-2%
SMILES	Sfp inh	G9a inh	BAZ2B inh	HP1b binding inh	TDP1 block	JMJD2A Tudor inh
Cc1ccc(-c2nc(NC(=O)CSc3cc(C)c4ccccc4n3)ns2)cc1	2%	35µM*	10µM*!	-14%	-1%	?
COc1ccc(C(=O)Nc2sc3c(c2C#N)CCN(C(C)=O)C3)cc1	-11%	50µM*	·	32%	6%	-7%
O=C(C1CCCO1)N1CCN(S(=O)(=O)c2cc(C(F)(F)F)ccc2Cl)CC1 (configuration not stated)	·	?	-1%	35%	-15%	-6%
O=C(/C=C/c1ccc(Cl)cc1Cl)N1CCN(c2ccccc2[N+](=O)[O-])CC1	-20%	40µM*	?	?	-1%	?
O=C(CCCn1c(=O)c2cccn2c2cccnc21)NCc1ccccc1Br	·	-21%[59 µM]	-30%	42%	0%	-19%
COC(=O)C1=C(C)N(Cc2ccccc2)C(=NCC(C)C)N[C@H]1c1ccc(Br)cc1	9%	-5%[12.7 µM]	?	·	·	·
Cc1c(NC(=S)N/C(=N/S(=O)(=O)c2ccc(Cl)cc2)c2ccccc2)c(=O)n(-c2ccccc2)n1C	35µM*	?	26%	11%	-5%	3%
COc1ccc(/C=C/C(=O)c2cc3c(cc2N)OCO3)cc1	?	18µM*	22µM*	40µM*	11%	28µM*
N#CC1=C(N)n2c(s/c(=C\c3cccs3)c2=O)=C(C#N)C1c1cccs1 (configuration not stated)	45µM*	35µM*	-4%	20%	-11%	-19%
COc1c(C)cc(C(=O)C2CCCN(C(=O)/C=C/c3ccccn3)C2)cc1C (configuration not stated)	20%	9%	0%	10%[57 µM]	-3%	-13%
O=C(NCc1ccccn1)c1ccc(Cl)c(S(=O)(=O)N2CCCCCC2)c1	11%	40%	-29%	30%	3%	-21%
C=CC#CC1(O)CC(C)[N+](C)(C)CC1C (configuration not stated)	40µM*	28µM*	-8%	?	3%	22µM*
COc1ccccc1N1CCN(C(=O)c2ccc(CS(=O)(=O)c3ccccc3OC)o2)CC1	-13%	4%[59 µM]	-3%	10%	2%	-2%[57.1 µM]
O=C(Nc1cccc(CNCCc2c[nH]c3ccccc23)c1)c1ccccc1Cl	?	28µM*	50µM*	1%	·	45µM*
COC(=O)C(N)Cc1ccc(Cl)cc1 (configuration not stated)	·	-4%[59 µM]	1%	16%	-7%[56.1 µM]	-11%
COc1ccc2c(c1O)C(=O)c1ccccc1C2=O	0%	9%[12.7 µM]	-24%	·	8%	·
COc1ccc(CNC(=O)c2cc3c(=O)n(Cc4ccco4)ccc3nc2C)c(OC)c1	·	12%[59 µM]	-25%	23%	6%	-15%
CCOc1ccccc1NC(=O)CSc1nnc(-c2ccco2)n1Cc1ccco1	-11%	18µM*	?	7%	7%	-34%
O=C(Nc1cccc(O)c1)c1noc2c1CCCCC2	7%	15%[59 µM]	8%	11%	0%	-16%
